High-throughput results deposited in PubChem BioAssay by several laboratories.
Compounds with a hit are over-represented: about 2.3% of the library has one in this group of screens.
LMP1 NFkB inh – inhibitors of Epstein-Barr LMP1-induced NF-kappaB reporter | AID 504558 | inhibition, % at 12.5 µM | 0.69% of 350,000 active | LMP1-induced NF-kappaB luciferase reporter cells, luminescence; in the data active = inhibition above about 41%;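 also: 0% = neutral control wells and 100% = reference inhibitor control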
Gli-Sufu block – Gli-Sufu pathway antagonism; inhibition, % at 5 µM; 0.74% of 340,000 active; AID 588413; Sufu-KO-LIGHT fibroblasts, Gli luciferase reporter luminescence;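 active = inhibition above about 55%, limit read from the data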;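 also: 0% = DMSO-treated cells and 100% = wells with medium but no cells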
Jurkat NFkB inh – lowers PMA/ionomycin-induced NF-kB signal in Jurkat cells; PMA/ionomycin-induced NF-kB luciferase reporter, luminescence; inhibition, % at 4 µM; 0.53% of 330,000 active; AID 435003; in the data active = inhibition above about 50%
Shn3 inh set2 – Schnurri-3 reporter inhibition in Clone20 osteoblasts. Clone20 osteoblast Shn3 3'UTR firefly luciferase, 24 h. inhibition, % at 12.5 µM. 0.52% of 360,000 active. AID 588674;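 active = mean inhibition of at least 75% with every replicate also reaching 75%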;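 also: 0% = median of neutral control wells and 100% = pilot-screen positive control compound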
697 NFkB inh – lowers PMA/ionomycin-induced NF-kB signal in 697 B cells; 697 B-cell NF-kB luciferase reporter, 16 h; inhibition, % at 4 µM; 0.33% of 330,000 active; in the data active = inhibition above about 35%
TRPM1 prom inh – inhibitors of MITF-driven TRPM1 promoter in melanoma cells; SK-MEL-5 TRPM1 promoter luciferase, 24 h; inhibition, % at 12.5 µM; 0.83% of 330,000 active; AID 488899;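 active = mean inhibition across replicates of 60% or more, whatever share of single replicates reaches that level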
* marks the source's active call; other numbers are inactive results; ? = inconclusive; . = no result given.

SMILES | LMP1 NFkB inh | Gli-Sufu block | Jurkat NFkB inh | Shn3 inh set2 | 697 NFkB inh | TRPM1 prom inh
Oc1c(N=NC(=S)Nc2ccccc2F)c2ccccc2n1Cc1ccccc1F | 48* | 18 | 6 | 31 | 22 | 18
O=C(OCn1ncc(Br)c(Br)c1=O)c1ccc(F)cc1 | ? | -1 | 27 | 98* | -37 | 85*
C/C(=N\NC(=S)NC1CCCCC1)c1ccc(OC(F)F)cc1OC(F)F | 16 | 4 | -2 | 51 | -9 | -8
C=CCNC(=O)c1ccccc1S(=O)c1ccccc1C#N (configuration not stated) | -5 | -1 | 3 | -5 | 4 | 5
CCCCCNC1=CC(=O)CC(c2ccccc2)C1 (configuration not stated) | -2 | 2 | 27 | -12 | 6 | 16
CC(NC(=O)CCOc1ccccc1)c1ccccc1 (configuration not stated) | 74* | -9 | -12 | 2 | -6 | -4
Clc1ccc(-c2cn3nc4c(nc3n2)CCCC4)cc1 | 50* | -28 | -115 | 14 | -141 | 26
CCCOc1cccc(-c2cc(C(=O)N/N=C/c3ccccn3)c3ccccc3n2)c1 | 15 | 36 | 22 | 38 | -21 | 90*
Cc1ccnc(NC(=O)CCC(=O)c2cccs2)c1 | 59* | -10 | -31 | 40 | -146 | 41
CCOC(=O)c1ccc(NC(=O)CC2C(=O)N(c3ccccc3)C(=O)N2CCCOC)cc1 (configuration not stated) | -11 | 8 | 3 | 14 | 13 | 3
CN1CCN(Cc2c(C(=O)N/N=C/c3cccc(Br)c3)nnn2-c2nonc2N)CC1 | 0 | 16 | 40 | -1 | 5 | 77*
N#CCSc1nc(-c2ccccc2)c2cc(Cl)ccc2n1 | 3 | 3 | -20 | -8 | -25 | -2
COc1ccc(O)c(CN2CCN(CCc3ccccc3)C(CCO)C2)c1 (configuration not stated) | 2 | 14 | -2 | -17 | -3 | 6
O=C(O)c1cn2c3c(ccc(Cl)c3c1=O)OCC2 | 51* | 7 | -14 | -10 | 14 | -2
CCC(CC)CC1CN2CCc3cc(OC)c(OC)cc3C2CC1(O)CC (configuration not stated) | 3 | . | . | 85* | . | .
O=C(C#Cc1ccccc1)c1ccc([N+](=O)[O-])cc1 | 26 | 24 | -21 | 95* | -33 | 69*
CCOC(=O)CON1C(=O)C(C)(C)N(OCC(=O)OCC)C(=O)C1(C)C | -14 | 1 | -10 | -3 | 0 | 3
COc1ccc(N2C(=O)C(=O)/C(=C(/O)c3ccc(C)cc3)C2c2cccnc2)cc1 (configuration not stated) | 44* | 2 | -1 | -29 | 9 | -7
O=C(COC(=O)C1CCN(S(=O)(=O)c2cccs2)CC1)Nc1ccc(F)cc1Cl | 12 | -2 | -15 | 1 | 1 | 9
Nc1ccc(Nc2nc(-c3ccncc3)cs2)cc1 | -2 | 3 | -38 | -21 | 22 | -115
COc1ccc(-c2nc(C(=O)NCC3CCCO3)cc3c2[nH]c2ccccc23)cc1 (configuration not stated) | -10 | 15 | 0 | 14 | 23 | .
Cn1cnc([N+](=O)[O-])c1Oc1cccc2ccccc12 | -9 | 7 | -3 | -13 | -43 | 49
CCN(CC)S(=O)(=O)c1cc(OC)ccc1N=Nc1ccc(O)c2ncccc12 | -1 | 23 | 16 | 90* | 8 | 71*
C=CCn1c(C)cc(C(=O)CSc2nc3ccccc3c(=O)[nH]2)c1C | -13 | -44 | -39 | 3 | -91 | -21
COC(=O)c1ccccc1NC(=O)C(C)c1ccc([N+](=O)[O-])cc1 (configuration not stated) | 62* | 1 | -5 | 7 | -8 | 4
SMILES | LMP1 NFkB inh | Gli-Sufu block | Jurkat NFkB inh | Shn3 inh set2 | 697 NFkB inh | TRPM1 prom inh
Cc1ccccc1CNC(=O)C1CCCN(c2nnc(C)c3c(C)n(-c4ccccc4)nc23)C1 (configuration not stated) | -3 | 35 | -13 | -11 | -78 | 82*
CC(C)Oc1ccc(C(=O)Nc2nnc(SCC(=O)N3CCOCC3)s2)cc1 | 70* | -65 | 19 | 35 | -96 | 51
CCOC(=O)N1CCN(C(=S)NC(=O)C2CCCC2)CC1 | -16 | -2 | 8 | -13 | 15 | -4
COC(=O)C1=C(CS(=O)(=O)c2ccc(OC)cc2)NC(=O)NC1c1ccccc1 (configuration not stated) | -11 | -10 | -3 | 2 | 2 | 11
CCOC(=O)C1CCCN(S(=O)(=O)c2ccc(C)cc2)C1 (configuration not stated) | 3 | 4 | 3 | 9 | -17 | -9
CC(=O)c1cccc(CN2CCC(n3nccc3NC(=O)CCc3ccccc3)CC2)c1 | -4 | 20 | 3 | -12 | -13 | -3
Cc1cc(/C=C2\SC(=O)N(C)C2=O)c(C)n1-c1ccc(S(N)(=O)=O)cc1 | -3 | -4 | -10 | -4 | -12 | -31
CC(=O)Nc1ccc2c(c1)nc1n2CCSC1 | 1 | -3 | 0 | -15 | 6 | -2
CNS(=O)(=O)c1cccc(C(=O)OCC(=O)c2ccc3c(c2)OCCO3)c1 | 43* | -3 | -12 | -5 | -6 | 5
CC1CCCC(C)N1C(=O)COC(=O)c1cccs1 (configuration not stated) | -11 | -10 | -6 | -31 | 0 | -20
Cc1nnc(SCc2cnc(-c3ccc(C(C)C)cc3)s2)n1C | 43* | -83 | -57 | -19 | -84 | 12
O=C1C(=O)c2ccccc2C(O)=C1CCCCl | 0 | 18 | 10 | 14 | 24 | 78*
O=C(N/N=C/c1sc(N2CCOCC2)nc1-c1ccccc1)c1ccc(O)cc1 | -4 | -7 | 2 | -1 | 31 | -8
COc1ccc(CC(=O)Nc2cccc(-c3nnc(-c4ccc(C)cc4)o3)c2)cc1OC | 19 | 2 | 45 | 65 | 3 | 62*
O=C(OCC1CC(c2ccccc2)=NO1)c1ccco1 (configuration not stated) | -6 | 9 | 9 | -1 | -11 | -9
Cc1ccc(-n2c(Cl)c(Cl)nc(Cl)c2=O)cc1 | 72* | 11 | . | 96* | . | 95*
Cc1ccc(S(=O)(=O)N2CCN(C(=O)CN3CCCC3)C2)cc1 | 0 | 5 | 10 | -4 | 9 | -11
COc1ccc(-c2oc3ncnc(NCCN4CCOCC4)c3c2-c2ccc(OC)cc2)cc1 | 48* | 16 | -11 | 66 | -52 | 1
COC(=O)c1sccc1NC(=O)Nc1ccc(OC)cc1OC | 0 | 2 | 1 | 1 | 14 | 20
COc1cccc(C(=O)N(Cc2ccccc2)Cc2cc3cc4c(cc3[nH]c2=O)OCCO4)c1 | 1 | 5 | -3 | -24 | 7 | -4
COc1cccc(-n2cc(CN(C)Cc3nc(Cc4cccc(F)c4)no3)cn2)c1 | -15 | -6 | 1 | -6 | 6 | 12
COc1cc2c3nnc(-c4ccc(F)cc4)c-3cn(Cc3ccc(C)cc3)c2cc1OC | -40 | 12 | 6 | 18 | -25 | 85*
